Source: PubChem BioAssay AID1159580 (chemical genetic matrix, 2015)
Values joined by “and” are separate entries in the source; they are usually repeats but may differ in a detail not shown here. Equal values may be shown once. In all, about 5,500 compounds went through this assay and about 2,000 (36%) were called active. Another 18% or so got no clear call; they are omitted. Rule as the data show it: active = normalized growth mostly below about 0.91 (no sharp cut-off); inconclusive = no clear call, values can overlap the other calls; inactive = mostly above about 0.92. The list shows a part of the results.

Test: chemical genetic growth profiling, strain panel (AID 1159580);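 also: tested at 20 µM; growth read once vehicle control cultures reached saturation at 30 °C; 1 = growth at the plate median or of vehicle wells; lower values mean less growth of the strain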
Conditions: S. cerevisiae deletion strains, growth OD
[1] = locus YNL322C, strain KRE1, stronger effect = lower value
[2] = locus YPL241C, strain CIN2, stronger effect = lower value

Measured: normalized growth

Nc1ccn([C@@H]2O[C@H](CO)[C@@H](O)C2O)c(=O)n1 (stereo partly specified)
inactive: locus YAL013W, strain DEP1, stronger effect = lower value 0.982 | locus YAL040C, strain CLN3, stronger effect = lower value 1.03 | locus YDR363W, strain ESC2, stronger effect = lower value 0.981 | locus YER002W, strain NOP16, stronger effect = lower value 1 | locus YNL128W, strain TEP1, stronger effect = lower value 0.967 | locus YNL175C, strain NOP13, stronger effect = lower value 0.987 | locus YNL197C, strain WHI3, stronger effect = lower value 0.976 | locus YNL224C, strain SQS1, stronger effect = lower value 0.983 | [1] 1 | locus YOR083W, strain WHI5 (second series), stronger effect = lower value 1.05 | locus YPL055C, strain LGE1, stronger effect = lower value 0.99 | [2] 0.996

COc1cc([C@@H]2c3cc4c(cc3[C@H](OC(C)=O)[C@H]3COC(=O)[C@@H]23)OCO4)cc(OC)c1OC
inactive: locus YAL021C, strain ccr4, stronger effect = lower value 1.01 | locus YAL026C, strain drs2, stronger effect = lower value 0.991 | locus YAL030W, strain snc1, stronger effect = lower value 1.01 | locus YBL061C, strain skt5, stronger effect = lower value 1.01 | locus YBR009C, strain hhf1, stronger effect = lower value 0.996 | locus YBR021W, strain FUR4, stronger effect = lower value 1.01 | locus YBR023C, strain chs3, stronger effect = lower value 1.01 | locus YBR171W, strain sec66, stronger effect = lower value 1 | locus YBR229C, strain ROT2, stronger effect = lower value 1.01 | locus YBR231C, strain swc5, stronger effect = lower value 1.01 | locus YBR279W, strain paf1, stronger effect = lower value 1 | locus YCL011C, strain gbp2, stronger effect = lower value 1 | locus YCL016C, strain dcc1, stronger effect = lower value 1 | locus YCL029C, strain bik1, stronger effect = lower value 1.01 | locus YCL069W, strain vba3, stronger effect = lower value 1 | locus YCR088W, strain abp1, stronger effect = lower value 0.982 | locus YDL005C, strain med2, stronger effect = lower value 1 | locus YDL035C, strain GPR1, stronger effect = lower value 1.02 | locus YDL040C, strain nat1, stronger effect = lower value 1 | locus YDL074C, strain BRE1, stronger effect = lower value 1.02 | locus YDL101C, strain DUN1, stronger effect = lower value 1.01 | locus YDL185W, strain tfp1, stronger effect = lower value 1.03 | locus YDL192W, strain arf1, stronger effect = lower value 1.04 | locus YDR001C, strain nth1, stronger effect = lower value 0.99 | locus YDR069C, strain doa4, stronger effect = lower value 1.01 | locus YDR101C, strain arx1, stronger effect = lower value 1.01 | locus YDR137W, strain rgp1, stronger effect = lower value 1.03 | locus YDR150W, strain NUM1, stronger effect = lower value 1.01 | locus YDR159W, strain sac3, stronger effect = lower value 1.01 | locus YDR162C, strain NBP2, stronger effect = lower value 1.01 | locus YDR195W, strain ref2 0.972 | locus YDR297W, strain sur2, stronger effect = lower value 1.01 | locus YDR318W, strain mcm21, stronger effect = lower value 1.02 | locus YDR334W, strain swr1, stronger effect = lower value 0.969 | locus YDR335W, strain msn5, stronger effect = lower value 1.01 | locus YDR388W, stronger effect = lower value 1.02 | locus YDR392W, strain spt3, stronger effect = lower value 0.998 | locus YDR502C, strain sam2, stronger effect = lower value 1.01 | locus YEL003W, strain gim4, stronger effect = lower value 0.998 | locus YEL037C, strain rad23, stronger effect = lower value 0.985 | locus YEL061C, strain CIN8 (second series), stronger effect = lower value 0.98 | locus YEL061C, strain CIN8, stronger effect = lower value 1.01 | locus YER015W, strain faa2, stronger effect = lower value 1.01 | locus YER016W, strain bim1, stronger effect = lower value 1.01 | locus YER110C, stronger effect = lower value 1.02 | locus YER111C, strain swi4, stronger effect = lower value 1.01 | locus YER155C, strain BEM2 (second series), stronger effect = lower value 1.01 | locus YER155C, strain BEM2, stronger effect = lower value 0.998 | locus YER167W, strain BCK2, stronger effect = lower value 1.02 | locus YFR010W, strain ubp6, stronger effect = lower value 0.98 | locus YGL078C, strain dbp3, stronger effect = lower value 1.03 | locus YGL086W, strain mad1, stronger effect = lower value 1.01 | locus YGL167C, strain pmr1, stronger effect = lower value 1 | locus YGL173C, strain kem1, stronger effect = lower value 1.01 | locus YGL227W, strain vid30, stronger effect = lower value 0.994 | locus YGL240W, strain doc1, stronger effect = lower value 1.01 | locus YGL248W, strain PDE1, stronger effect = lower value 1.01 | locus YGL253W, strain hxk2, stronger effect = lower value 1 | locus YGR078C, strain PAC10, stronger effect = lower value 1.02 | locus YGR135W, strain pre9, stronger effect = lower value 1.03 | locus YGR252W, strain gcn5, stronger effect = lower value 1.01 | locus YHR013C, strain ard1, stronger effect = lower value 1.01 | locus YHR027C, strain rpn1, stronger effect = lower value 0.993 | locus YHR030C, strain SLT2, stronger effect = lower value 1.01 and 0.979 | locus YHR079C, strain IRE1 (second series), stronger effect = lower value 1.03 | locus YHR079C, strain IRE1, stronger effect = lower value 0.985 | locus YHR094C, strain hxt1, stronger effect = lower value 1.03 | locus YHR129C, strain ARP1, stronger effect = lower value 1.01 | locus YHR142W, strain chs7, stronger effect = lower value 0.995 | locus YHR200W, strain rpn10, stronger effect = lower value 1.04 | locus YIL066C, strain RNR3, stronger effect = lower value 1.02 | locus YIL073C, strain SPO22, stronger effect = lower value 1.07 | locus YIL125W, strain kgd1, stronger effect = lower value 1.01 | locus YIR030C, strain dcg1, stronger effect = lower value 1.01 | locus YJL092W, strain hpr5, stronger effect = lower value 0.986 | locus YJL095W, strain BCK1 (second series), stronger effect = lower value 0.999 | locus YJL095W, strain BCK1, stronger effect = lower value 1.01 and 1.04 | locus YJL115W, strain asf1, stronger effect = lower value 0.993 | locus YJL129C, strain trk1, stronger effect = lower value 1.01 | locus YJL134W, strain LCB3, stronger effect = lower value 1.01 | locus YJL154C, strain vps35, stronger effect = lower value 0.978 | locus YJL164C, strain tpk1, stronger effect = lower value 1.01 | locus YJL166W, strain qcr8, stronger effect = lower value 1.02 | locus YJL168C, strain set2, stronger effect = lower value 1.02 | locus YJL187C, strain SWE1 (second series), stronger effect = lower value 1.02 | locus YJR043C, strain POL32, stronger effect = lower value 1.01 | locus YJR066W, strain TOR1, stronger effect = lower value 0.931 | locus YKL009W, strain mrt4, stronger effect = lower value 0.999 | locus YKL068W, stronger effect = lower value 1.01 | locus YKL085W, strain MDH1 (second series), stronger effect = lower value 1 | locus YKL085W, strain MDH1, stronger effect = lower value 1 | locus YKL160W, strain elf1, stronger effect = lower value 1.01 | locus YKL190W, strain CNB1, stronger effect = lower value 1.01 | locus YKR001C, strain vps1, stronger effect = lower value 1.03 | locus YKR026C, strain gcn3, stronger effect = lower value 0.997 | locus YKR091W, strain srl3, stronger effect = lower value 1 | locus YLL001W, strain dnm1, stronger effect = lower value 0.991 | locus YLL026W, stronger effect = lower value 1.01 | locus YLL041C, strain sdh2, stronger effect = lower value 0.997 | locus YLR027C, strain aat2, stronger effect = lower value 1 | locus YLR039C, strain RIC1, stronger effect = lower value 1.01 | locus YLR058C, strain SHM2, stronger effect = lower value 1.01 | locus YLR102C, strain apc9, stronger effect = lower value 1.03 | locus YLR113W, strain HOG1, stronger effect = lower value 1.08 | locus YLR221C, strain rsa3, stronger effect = lower value 1.01 | locus YLR258W, strain gsy2, stronger effect = lower value 1.01 | locus YLR262C, strain YPT6 (second series), stronger effect = lower value 0.956 | locus YLR262C, strain YPT6, stronger effect = lower value 1.07 | locus YLR268W, strain sec22, stronger effect = lower value 1.01 | locus YLR320W, strain mms22, stronger effect = lower value 1.01 | locus YLR330W, strain CHS5, stronger effect = lower value 1.01 | locus YLR342W, strain FKS1 (second series), stronger effect = lower value 1.02 | locus YLR342W, strain FKS1, stronger effect = lower value 1 | locus YLR357W, strain rsc2, stronger effect = lower value 0.973 | locus YLR370C, strain arc18, stronger effect = lower value 1.02 | locus YLR371W, strain rom2, stronger effect = lower value 1.02 | locus YLR384C, strain iki3, stronger effect = lower value 0.994 | locus YLR418C, strain cdc73, stronger effect = lower value 1.03 | locus YML016C, strain PPZ1, stronger effect = lower value 1.01 | locus YML032C, strain rad52, stronger effect = lower value 1.02 | locus YML120C, strain ndi1, stronger effect = lower value 1.01 | locus YML124C, strain tub3, stronger effect = lower value 1.02 | locus YMR058W, strain fet3, stronger effect = lower value 1 | locus YMR078C, strain ctf18, stronger effect = lower value 1.05 | locus YMR125W, strain sto1, stronger effect = lower value 0.986 | locus YMR129W, stronger effect = lower value 1 | locus YMR205C, strain PFK2, stronger effect = lower value 0.995 | locus YMR223W, strain ubp8, stronger effect = lower value 1.03 | locus YMR231W, strain pep5, stronger effect = lower value 1 | locus YMR263W, strain SAP30, stronger effect = lower value 1.01 | locus YMR307W, strain GAS1, stronger effect = lower value 1.04 | locus YNL067W, strain RPL9B, stronger effect = lower value 1.02 | locus YNL071W, strain lat1, stronger effect = lower value 0.991 | locus YNL183C, strain NPR1, stronger effect = lower value 0.972 | locus YNL209W, strain ssb2, stronger effect = lower value 0.989 | locus YNL233W, strain BNI4, stronger effect = lower value 1.01 | locus YNL248C, strain rpa49, stronger effect = lower value 0.961 | locus YNL250W, strain rad50, stronger effect = lower value 1.03 | locus YNL271C, strain bni1, stronger effect = lower value 1.02 | locus YNL298W, strain CLA4, stronger effect = lower value 1.02 | locus YNL307C, strain MCK1, stronger effect = lower value 1.02 | locus YNL322C, strain KRE1 (second series), stronger effect = lower value 1 | [1] 1.01 | locus YNR049C, strain mso1, stronger effect = lower value 0.993 | locus YNR052C, strain pop2, stronger effect = lower value 1.03 | locus YOL006C, strain TOP1, stronger effect = lower value 1.07 | locus YOL012C, strain htz1 0.847 | locus YOL147C, strain pex11, stronger effect = lower value 1.01 | locus YOR001W, strain rrp6, stronger effect = lower value 0.987 | locus YOR061W, strain CKA2, stronger effect = lower value 1.01 | locus YOR069W, strain VPS5, stronger effect = lower value 1.01 | locus YOR070C, strain gyp1, stronger effect = lower value 1.01 | locus YOR080W, strain dia2, stronger effect = lower value 1 | locus YOR083W, strain WHI5, stronger effect = lower value 1.01 | locus YOR106W, strain vam3, stronger effect = lower value 1 | locus YOR136W, strain idh2, stronger effect = lower value 1.02 | locus YOR144C, strain elg1, stronger effect = lower value 1.01 | locus YOR184W, strain ser1, stronger effect = lower value 1.03 | locus YOR231W, strain MKK1, stronger effect = lower value 0.986 | locus YOR265W, strain rbl2, stronger effect = lower value 1 | locus YOR270C, strain vph1, stronger effect = lower value 0.847 | locus YOR290C, strain snf2, stronger effect = lower value 1.01 | locus YOR316C, strain cot1, stronger effect = lower value 1.01 | locus YPL051W, strain arl3, stronger effect = lower value 1.03 | locus YPL078C, strain atp4, stronger effect = lower value 0.978 | locus YPL106C, strain sse1, stronger effect = lower value 1.01 | locus YPL240C, strain hsp82, stronger effect = lower value 0.993 | [2] 1.02 | locus YPL256C, strain CLN2, stronger effect = lower value 1 | locus YPR119W, strain clb2, stronger effect = lower value 1.04 | locus YPR141C, strain kar3, stronger effect = lower value 1.03 | locus YPR163C, strain tif3, stronger effect = lower value 1.03 | locus YPR167C, strain met16, stronger effect = lower value 1.01 | strain wtn01, stronger effect = lower value 1.03
